This is an account of results in PubChem BioAssay (Tox21).

“And” between values parts separate entries of the source, which are not always exact repeats. Equal entries are not always repeated. Inconclusive results are not listed. Entries that show only a call come without a potency. A structure can be active in one record and inactive in another. The source made the active and inactive calls. Calls follow the shape of the dose curve; as a rule, active = well fitted cell-killing curve with a large enough effect in the repeat runs; inconclusive = weak or mixed curves, or effect the other way; inactive = no such curve, though single readings can be large or run the other way.
Potency is read from the fitted curve at half-maximal effect.

This assay is described as follows: qHTS assay to identify small molecule antagonists of the vitamin D receptor (VDR) signaling pathway - cell viability counter screen (AID 743225). Also: nearly all actives have a fitted effect of over 50% in size. The conditions noted are these: VDR-bla HEK293T viability, CellTiter-Glo luminescence, 16 h; series mostly up to 61 µM. The text has this:
U.S. Tox21 Program National Center for Advancing Translational Sciences [NCATS] NIH Chemical Genomics Center [NCGC] U.S. Environmental Protection Agency [EPA] National Institutes of Environmental Health Sciences [NIEHS] National Toxicology Program [NTP] U.S. Food and Drug Administration [FDA] Tox21 Assay Overview: The vitamin D receptor (VDR), a member of nuclear hormone receptor superfamily, plays a critical role in calcium homeostasis and bone metabolism. It is also involved in cell differentiation and growth, and thrombogenicity. To identify the compounds that inhibit VDR signaling, the VDR-UAS-bla HEK 293T cell line (Invitrogen, Carlsbad, CA, USA) containing a beta-lactamase reporter gene under the control of an upstream activator sequence (UAS) was used to screen the Tox21 10K compound library. The cytotoxicity of the Tox21 compound library against the VDR-bla cell line was tested in parallel by measuring the cell viability using CellTiter-Glo assay (Promega, Madison, WI) in the same wells.
Tox21 Assay Protocol Summary: VDR-bla cells were dispensed at 2,000 cells/5 uL of assay medium per well into black wall/clear-bottom 1536-well plates using a Multidrop Combi (Thermo Fisher Scientific, Waltham, MA) dispenser. After the assay plates were incubated at a 37C and 5% CO2 for 4 h, 23 nL of compounds dissolved in DMSO, positive controls or DMSO only was transferred to the assay plate by a Pintool station (Kalypsys, San Diego, CA), followed by addition of 1 uL of 1-alpha, 25-Dihydroxy Vitamin D3 (3 nM, final concentration in the wells) using a Bioraptr Flying Reagent Dispenser (FRD) workstation (Beckman Coulter, Indianapolis, IN). The plates were incubated at 37C and 5% CO2 for 16 h, and then 1 uL of LiveBLAzerTM B/G FRET substrate was added using a Bioraptr FRD. The plates were incubated at room temperature for 2 h and fluorescence intensity was measured by an Envision plate reader (PerkinElmer, Shelton, CT). For cell viability readout that measures cytotoxicity, 3 ul/well of CellTiter-Glo reagent was added into the assay plates using a Bioraptr FRD. After 30 min incubation at room temperature, the luminescence intensity in the plates was measured using a ViewLux plate reader (PerkinElmer).
For orientation: In qHTS, concentration-response curves come from the screen itself.
Take `Clc1ccc(C(Cn2ccnc2)OCc2c(Cl)cccc2Cl)c(Cl)c1` (stereo not given): the Potency result was “inactive”.
For `O=C1c2c(O)ccc([N+](=O)[O-])c2C(=O)c2c([N+](=O)[O-])ccc(O)c21`, the Potency was 9.68 µM (active).
To `CC(C)(C)C1=CC(=O)C=C(C(C)(C)C)C1=O` belongs “inactive”; to `CCN1CCN(c2cc(-c3ccc(F)cc3)c3c(n2)CCCCCC3)CC1`, “inactive”; to `Clc1ccccc1CN1CCc2sccc2C1`, “inactive”.
Regarding `Cc1oc(-c2ccccc2)nc1CCOc1ccc(C[C@H](Nc2ccccc2C(=O)c2ccccc2)C(=O)O)cc1`, the Potency is 19.5 µM (active).
To `CC(=O)Nc1ccc(O)cc1` belongs “inactive”; to `O=C(O)Cc1ccc(OCCNC[C@H](O)c2ccccc2)cc1`, “inactive”; to `CC(C)(C)CC(C)(C)c1ccccc1O`, 22 µM (active).
The result for `CCCCCCOc1ccc(O)cc1` reads “inactive”.
To `CCN(CC)CCOC(=O)C1(C2CCCCC2)CCCCC1` belongs “inactive”.
In the case of `CCNc1nc(NC(C)CC)nc(OC)n1` (stereo not given), the Potency result was “inactive”.
The result for `c1ccc(Sc2ccccc2)cc1` reads “inactive”; that for `O=C(Nc1ccc(Cl)cc1)Nc1ccc(Cl)c(C(F)(F)F)c1`, 12 µM (active).
For `Cc1cn[nH]c1`, the Potency result was “inactive”.
Consider `C=CCCCCCCC=C`, for which the Potency entry was “inactive”.
Take `Cc1cc2c(C(C)C)c(O)c(O)c(C=O)c2c(O)c1-c1c(C)cc2c(C(C)C)c(O)c(O)c(C=O)c2c1O`: the Potency was 9.52 µM (active).
Regarding `CCCCCCCC/C=C/CCCOC(C)=O`, the Potency entry is “inactive”.
To `NC(=O)c1ccccc1N` belongs “inactive”; to `NCCCCCCNCCCCCCN`, “inactive”.
To `SCCCCCCCCS` belongs “inactive”.
To `ClC/C=C\CCl` belongs “inactive”; to `O=C1NCCN1CCN1CCC(c2cn(-c3ccc(F)cc3)c3ccc(Cl)cc23)CC1`, 16.9 µM (active).
Regarding `NC(=O)C(=O)N/N=C/c1ccc([N+](=O)[O-])o1`, the Potency result was “inactive”.
The result for `C[C@@H]1CC[C@H]2C(C)(C)[C@H]3C[C@@]12CC[C@@]3(C)O` reads “inactive”; that for `COC(=O)[C@]1(C)CCC[C@@]2(C)[C@H]1CC=C1C=C(C(C)C)CC[C@@H]12`, “inactive”; that for `COc1ccc2sc(C(=O)Nc3nnn[nH]3)c(OC(C)C)c2c1`, “inactive”.
The result for `CCCSS/C(CCO)=C(\C)N(C=O)Cc1cnc(C)nc1N` reads “inactive”; that for `NCCCC(O)(P(=O)(O)O)P(=O)(O)O`, “inactive”; that for `CCCC(CC)CCCCCCCN` (stereo not given), “inactive”.
As for `CCN(CC)CCOc1ccc(C(O)(Cc2ccc(Cl)cc2)c2ccc(C)cc2)cc1` (stereo not given), the Potency was 23.9 µM (active).
For the molecule `COCC(=O)O[C@]1(CCN(C)CCCc2nc3ccccc3[nH]2)CCc2cc(F)ccc2[C@@H]1C(C)C`, the Potency was 21.3 µM (active).
To `O=S(=O)(O)CCCN1CCOCC1` belongs “inactive”.
Regarding `CCCN(CCc1cccs1)[C@H]1CCc2c(O)cccc2C1`, the Potency entry is “inactive”.
Take `CCOC(=O)N1CCC(=C2c3ccc(Cl)cc3CCc3cccnc32)CC1`: the Potency is 38.9 µM (active) and inactive.
To `CCCCCCCCCCCCCC[n+]1ccccc1` belongs 24.5 µM (active); to `CCC1(c2cnc[nH]2)Cc2ccccc2C1`, “inactive”.
In the case of `Cc1cccc(C)c1NC(=O)CN1CCN(CCCC(c2ccc(F)cc2)c2ccc(F)cc2)CC1`, the Potency was 23.9 µM (active).
On to `O=C(O)CCn1c2c(c3ccccc31)C[C@H](NS(=O)(=O)c1ccc(F)cc1)CC2`, for which the Potency result was “inactive”.
To `CCCCC(CC)COC(=O)c1ccc(O)cc1` (stereo not given) belongs 15.4 µM (active) and 38.9 µM (active).
